Hits are enriched below; roughly 19% of the tested compounds scored in any of these assays.
HT1080NT lethal – qHTS for induction of synthetic lethality in tumor cells producing 2HG: qHTS for the HT-1080-NT fibrosarcoma cell line | HT-1080-NT fibrosarcoma viability, CellTiter-Glo ATP luminescence, 48 h | Potency, µM (series often up to 46.1 µM), without a hit: at the highest dose activity, negative = less viability, hits mostly cytotoxic | 360,000 tested, 1.6% active | AID 686970, 2013;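 note: NT is the 2HG producing partner of a matched IDH1 knockdown line; potency is the fitted concentration of half-maximal effect; 0% = DMSO-treated cells and -100% = media-only wells without cells; nearly all actives have a fitted effect of over 55% in size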
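HT-1080-NT; 750 cells/well; 5% FBS RPMI; 48 h compound, 37 degrees C; CellTiter-Glo luminescence; curve fitting and curve-class assignment.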
HT1080 IDH1KD tx – qHTS for induction of synthetic lethality in tumor cells producing 2HG: qHTS for the HT-1080-IDH1KD cell line | HT-1080 IDH1 knockdown viability, ATP luminescence, 48 h | Potency, µM (series often up to 46.1 µM), inactives show at the highest dose activity, negative = toxicity, hits mostly cytotoxic | 360,000 tested, 2% active | AID 686971, 2013;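 note: potency is the fitted concentration of half-maximal effect; 0% = DMSO wells and -100% = cell-free medium wells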
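Luminescent ATP read-out (CellTiter-Glo, 10 min at room temperature) after 48 h compound exposure at 37 °C gave viability of IDH1-knockdown HT-1080 cells. Activity was normalised to DMSO and cell-free wells, then fitted as concentration-response curves.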
ELG1 repair inh – qHTS screen for small molecules that inhibit ELG1-dependent DNA repair in human embryonic kidney (HEK293T) cells expressing luciferase-tagged ELG1; AID 504467, 2011; Potency, µM (top dose mostly 46.1 µM), without a hit: at the highest dose activity change, negative = inhibition, actives largely listed as inhibitors; 330,000 tested, 2.3% active; HEK293T ELG1-luciferase reporter, luminescence, 16 h; DNA damage induced by 5-fluorouridine; note: potency is the fitted concentration of half-maximal effect; nearly all actives have a fitted effect of over 55% in size
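Reporter activity after DNA damage by 5-fluorouridine is monitored. Compound-treated cells incubate 16 hr at 37 °C, then ONE-Glo is added for 30 min before luminescence reading.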
DT40 TDP1 no CPT – qHTS for Inhibitors of human tyrosyl-DNA phosphodiesterase 1 (TDP1): qHTS in cells in absence of CPT; DT40 Tdp1-/- hTDP1 cells, no CPT, ATP luminescence, 48 h; Potency, µM (series often up to 46.2 µM), for inactives: top-dose activity change, negative = growth inhibition, most hits filed as inhibitors; 420,000 tested, 15% active; AID 686978, 2013; note: potency is the fitted concentration of half-maximal effect; nearly all actives have a fitted effect of over 55% in size
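Seeded 400 DT40-hTDP1 cells/well (vehicle DMSO, no 20 nM CPT); pinned compounds; ≥48 hr at 37 °C; CellTiter-Glo luminescence as viability measure.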
IL1B secr inh – qHTS for Inhibitors of Inflammasome Signaling: IL-1-beta AlphaLISA Primary Screen; THP-1 LPS/ATP IL-1B secretion, AlphaLISA, 16 h; stronger effect = lower value; activity change, % at 57.5 µM; 360,000 tested, 4.7% active; AID 743279, 2014; in the data active = activity change below about -50%; inconclusive = mostly about -30% to -49%
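Secreted IL-1B measured by AlphaLISA bead assay after 16 h compound exposure of THP-1 cells; compounds (final up to 57.5 uM) added 1 h before LPS (250 ng/mL) and ATP (1.25 mM) stimulation; lower signal means less secretion.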
DT40 TDP1 CPT – qHTS for Inhibitors of human tyrosyl-DNA phosphodiesterase 1 (TDP1): qHTS in cells in presence of CPT; chicken DT40 Tdp1-/-;hTDP1 cells + 20 nM CPT, ATP luminescence, 48 h; Potency, µM (doses to about 46.2 µM), without a hit: at the top dose activity change, negative = growth inhibition, usual class: inhibitors; 420,000 tested, 12% active; AID 686979, 2013; note: potency is the fitted concentration of half-maximal effect; nearly all actives have a fitted effect of over 55% in size
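Chicken DT40 Tdp1-/- cells complemented with human TDP1, 400 cells/well, exposed to compounds plus 20 nM camptothecin for at least 48 h at 37 C; viability read as ATP content by CellTiter-Glo luminescence.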
An asterisk follows results filed as active; ? = inconclusive; · = not tested or not shown. Unless noted, calls come from the whole dose curve; as a rule, active = well fitted curve in the direction sought with a large enough effect; inconclusive = small, poorly fitted or top-dose-only effect, or another doubt; inactive = no such curve, though single readings can be large; an effect the other way counts as inactive or inconclusive. Unless noted, % is set by controls: 0 for no effect and ±100 for the full control effect.

SMILES	HT1080NT lethal	HT1080 IDH1KD tx	ELG1 repair inh	DT40 TDP1 no CPT	IL1B secr inh	DT40 TDP1 CPT
O=C(Nn1c(COc2ccccc2)nc2ccccc2c1=O)C(Cl)(Cl)Cl	0%	-8%	21%	?	-4	?
O=c1c(S(=O)(=O)c2ccc(Cl)cc2)cn(Cc2ccccc2F)c2ccc(F)cc12	-19%	-4%	-24%	23µM*	-12	?
COc1nc(N2CCCCCC2)nc(N2CCCCCC2)n1	-7%	-19%	-1%	?	26	?
CCOC(=O)c1c(S(=O)(=O)N2CCN(c3cc(Cl)ccc3C)CC2)c(C)n(C)c1C	·	·	·	21µM*	·	?
COc1ccc(CCn2c(-c3cc([N+](=O)[O-])cc([N+](=O)[O-])c3)nc3nc4ccccc4nc32)cc1	12%	22%	21%	?	14	?
COC(=O)C1(C)CCCC2(C)c3cc(OC)ccc3C(=O)C(Br)C12 (centres undefined)	-2%	-27%	·	6.5µM*	-23	12µM*
O=c1c(-c2cc(F)cc(F)c2)nc2cncnc2n1-c1ccccc1	·	·	·	-2%	·	8%
COc1ccc(OCC(O)CN2CCN(c3ccccc3)CC2)cc1 (centres undefined)	17%	10%	5%	-1%	19	-17%
C=CCC1(CC=C)CCCN1C(=O)CC1C(=O)NCCN1Cc1cccc(OC)c1OC (centres undefined)	7%	13%	-1%	?	-2	-14%
CCn1cc(C(=O)N2CCN(c3ccccc3F)CC2)c(=O)c2cc(S(=O)(=O)N(C)C)ccc21	·	·	·	?	·	-28%
CCc1ccc2oc(=O)cc(CN3CCN(c4ccc(F)cc4)CC3)c2c1	-23%	-24%	?	16µM*	11	?
CCc1ccc(-n2nnc(-c3nc(-c4cccs4)no3)c2N)cc1	·	·	·	?	·	-28%
CC(C)C[C@H]1CN([C@@H](Cc2ccc(O)cc2)CN2CCC[C@@H]2CN2C(=S)NC[C@@H]2Cc2ccccc2)C(=S)N1CC1CCCCC1	-24%	-18%	·	16µM*	-22	16µM*
Cc1cc(Cl)ccc1NC(=O)CN1C(=O)COc2ccc(S(=O)(=O)N3CCC(C)CC3)cc21	·	·	·	-8%	·	-16%
COc1cc(-c2nc(-c3ccc4c(c3)-c3ccccc3S4(=O)=O)c(-c3ccccc3)[nH]2)cc(OC)c1OC	-9%	0%	2.6µM*	7.3µM*	-5	18µM*
Cc1ccc(C(=O)NNC(=O)c2ccc(S(=O)(=O)N3CCCCC3)cc2)cc1	0%	?	9%	23µM*	10	5.2µM*
Cc1ccc(C)c(NC(=O)CSc2n[nH]c(-c3ccccn3)n2)c1	-21%	?	?	18µM*	60	23µM*
CCOc1cc(/C=C/c2ccc3cccc([N+](=O)[O-])c3n2)ccc1OCC(=O)N(C)C	5%	-15%	16µM*	?	0	23µM*
CC1(C(=O)Nc2ccc3c(c2)OCO3)CCN1C(=O)CCc1ccc(Cl)cc1Cl (centres undefined)	-6%	-13%	·	?	-3	?
O=C(c1ccc2ccccc2c1)C1CCCN(C(=O)c2noc3c2CCCC3)C1 (centres undefined)	-13%	-13%	?	?	-72*	?
Cc1cccc(C)c1-n1nnnc1C1c2ccccc2C(=O)N1CCOc1ccccc1 (centres undefined)	6%	-1%	·	?	-5	-7%
Cc1ccc(-c2nc(N3CCN(C)CC3)c3ccccc3n2)cc1	-29%	-5%	-8%	?	?	?
COc1ccc(C)c2sc(=NC(=O)c3ccccc3)n(C)c12	1%	2%	?	21µM*	52	?
COc1cc(NC(=O)c2nnn(Cc3ccc(SC)cc3)c2N)cc(OC)c1	-4%	-17%	?	29µM*	-25	18µM*
O=C(C1CCC(CNS(=O)(=O)c2ccccc2)CC1)N1CCCCC1 (centres undefined)	-5%	-4%	?	-16%	32	0%
SMILES	HT1080NT lethal	HT1080 IDH1KD tx	ELG1 repair inh	DT40 TDP1 no CPT	IL1B secr inh	DT40 TDP1 CPT
COc1cccc(-c2cc(C(=O)NCC3CCCO3)c3ccccc3n2)c1 (centres undefined)	6%	7%	?	18µM*	24	-19%
CCCCNC(=O)C1(C)CCC(=O)N1C1CC1 (centres undefined)	24%	22%	·	26%	20	6%
CC(CCc1ccccc1)NC(=O)c1ccc(NC(=O)c2ccccc2)cc1 (centres undefined)	16µM*	12%	-16%	10µM*	4	15µM*
Cc1cccc(C)c1Nc1c(-c2ccccn2)nc2ccc(Cl)cn12	·	·	·	?	·	6%
COC(=O)c1ccc(NC(=O)c2nc(S(=O)(=O)Cc3ccccc3F)ncc2Cl)cc1	·	·	·	0.89µM*	·	0.71µM*
CCc1cccc(C)c1NC(=O)COC(=O)c1cc([N+](=O)[O-])ccc1N1CCOCC1	0%	3%	14%	-11%	-3	-22%
CCOc1ccc(-c2c(C)nn3c(C)c(C(=O)NCc4ccc(Cl)cc4)cnc23)cc1OCC	·	·	·	1.6µM*	·	1.2µM*
CCCCN(CC)C(=O)Cn1nc(C)c2c(C)n(-c3ccccc3)nc2c1=O	·	·	·	-13%	·	-8%
Cc1nc2c(-c3ccccc3)cnn2c(N)c1-c1ccccc1	?	?	?	?	-78*	-28%
CCCCNC(=O)C1(C)CCCCN1C(=O)c1ccc(F)c(C)c1 (centres undefined)	?	28%	·	?	0	?
CC1=C(C(=O)OC(C)C)C(c2cccc([N+](=O)[O-])c2)n2c(cc(=O)[nH]c2=S)N1 (centres undefined)	-1%	26%	6%	-18%	19	-24%
N#Cc1c(-c2ccccc2)cc(-c2ccccc2)nc1SCC(O)CS(=O)(=O)Cc1ccccc1 (centres undefined)	·	·	·	5.8µM*	·	10µM*
Cc1cnc(NC(=O)CCc2ccccc2)s1	?	?	?	8.2µM*	10	16µM*
COc1ccc(C(=O)NCCc2cc3c(OC)ccc(OC)c3[nH]c2=O)cc1OC	?	-26%	?	?	-1	?
CC(C)(C)C(=O)N1CCN(c2nc3c(F)cccc3s2)CC1	·	·	·	16µM*	·	16µM*
